# Compounds with a hit are over-represented: about 11% of the library has one in this group of screens.
# Coupling enz = qHTS Assay for Inhibitors of Fructose-1,6-bisphosphate Aldolase from Giardia Lamblia: Coupling assay counterscreen | coupling enzyme system counterscreen, AmpLite Red fluorescence | activity change, negative = inhibition, % at 58.2 µM, hits read low | 290,000 tested, 0.67% active; in the data active = activity change below about -30%
#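 Final compound at 57.5 uM, incubated 10 min at RT with coupling enzyme reagent (glyceraldehyde-3-phosphate), then 20 min with substrate and AmpLite Red detection. Fluorescence read at 525/598 nm; tests interference with the coupling assay, not aldolase inhibition.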
# G9a block = qHTS Assay for Inhibitors of Histone Lysine Methyltransferase G9a. Histone-lysine N-methyltransferase EHMT2 (Homo sapiens), Q96KQ7. G9a H3K9 monomethylation, AlphaScreen, 2 h. Potency, µM (doses to about 102 µM), usual class: inhibitors. 350,000 tested, 8.8% active; also: nearly all actives have a fitted effect of over 75% in size
# Target sequence (Q96KQ7 913-1193 limits assumed): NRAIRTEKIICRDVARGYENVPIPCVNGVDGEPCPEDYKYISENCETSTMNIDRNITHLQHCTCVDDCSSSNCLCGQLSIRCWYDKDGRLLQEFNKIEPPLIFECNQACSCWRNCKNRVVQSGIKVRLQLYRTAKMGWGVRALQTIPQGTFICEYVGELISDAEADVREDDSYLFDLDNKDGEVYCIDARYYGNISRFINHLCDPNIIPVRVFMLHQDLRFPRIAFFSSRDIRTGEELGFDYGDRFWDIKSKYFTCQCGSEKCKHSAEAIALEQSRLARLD
#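 G9a (20 nM) preincubated 15 min RT with compounds, then 500 nM biotinylated H3K9 peptide and 20 uM SAM added; 2 h RT reaction. Monomethyl-H3K9 product detected by AlphaScreen with anti-H3K9me1 antibody, streptavidin donor and anti-rabbit IgG acceptor beads.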
# Sfp PPTase inh = qHTS Assay for Inhibitors of Bacillus subtilis Sfp phosphopantetheinyl transferase (PPTase). 4'-phosphopantetheinyl transferase ffp (Bacillus subtilis), Q9F4F7. Biochemical Sfp PPTase activity, qHTS. Potency, µM, hits mostly inhibitors. 310,000 tested, 3.5% active;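 also: the enzyme is Sfp with the accession as filed and its product quenches rhodamine fluorescence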
#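 After 15 min at room temperature with compound, 15 nM Sfp received 5 uM rhodamine-CoA plus 12.5 uM BHQ-2-ybbR (50 mM Hepes pH 7.6, 10 mM MgCl2). Rate came from the fluorescence difference over 30 min, ex 525/em 598 nm.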
# Tau fluor cs = Counterscreen qHTS for Inhibitors of Tau Fibril Formation, Fluorescence Polarization | tau K18 P301L Alexa594 fluorescence, heparin fibrillization | Potency, µM (series often up to 57.7 µM) | 280,000 tested, 0.93% active; also: nearly all actives have a fitted effect of over 55% in size
#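 Human tau K18 P301L (15 uM unlabeled, 0.24 uM Alexa 594-labeled) in 100 mM sodium acetate pH 7 with 20 uM heparin, 6 hr at 37 C. ThT 30 uM added, 1 hr ambient; Alexa 594 FP and total fluorescence read at 555/632 nm.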
# Tau ThT inhib = qHTS for Inhibitors of Tau Fibril Formation, Thioflavin T Binding. 270,000 tested, 2.1% active. Potency, µM (titrated, usually from 57.4 µM), hits mostly inhibitors. Microtubule-associated protein tau (Homo sapiens), P10636. recombinant tau K18 P301L (four-repeat tau fragment), heparin-induced fibrillization, ThT fluorescence; also: nearly all actives have a fitted effect of over 55% in size
# Target sequence (P10636 561-689 P618L limits assumed): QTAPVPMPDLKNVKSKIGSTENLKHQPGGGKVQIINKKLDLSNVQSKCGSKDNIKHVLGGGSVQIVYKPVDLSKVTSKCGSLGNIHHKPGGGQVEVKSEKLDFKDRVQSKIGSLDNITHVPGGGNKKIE
#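 Heparin-induced fibrillization of the P301L-mutant K18 repeat-domain fragment of human tau was followed by ThT binding in quantitative high-throughput format.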
# Tau FP inhib = qHTS for Inhibitors of Tau Fibril Formation, Fluorescence Polarization; Microtubule-associated protein tau (Homo sapiens), P10636; K18 P301L tau heparin fibrillization, Alexa594 FP, 6 h; Potency, µM (doses to about 57.7 µM), actives largely listed as inhibitors; 280,000 tested, 0.39% active; AID 1468, 2008; also: nearly all actives have a fitted effect of over 55% in size
#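 FP of Alexa 594-tau after heparin (20 uM) induction. Substrate: human K18 P301L, 15 uM unlabeled, 0.24 uM labeled. Buffer 100 mM sodium acetate pH 7. 6 hr, 37 C.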
# A number is an active result; 0 = inactive; ? = inconclusive; - = not tested or not shown; ! = repeats disagree; [ ] = remark or other dose. Unless noted, calls follow the shape of the dose curve; as a rule, active = well fitted curve in the direction sought with a large enough effect; inconclusive = small, poorly fitted or top-dose-only effect, or another doubt; inactive = no such curve, though single readings can be large; an effect the other way counts as inactive or inconclusive.
SMILES,Coupling enz,G9a block,Sfp PPTase inh,Tau fluor cs,Tau ThT inhib,Tau FP inhib
CN(CC(=O)Nc1ccc(F)cc1[N+](=O)[O-])Cc1ccccc1,0,50µM,0,0,0,0
O=S(=O)(NCc1nc2cccnc2n1Cc1ccccc1Cl)c1ccc2c(c1)CCCC2,-,0,-,0,0,0
O=C(NNc1nc2cc3c(cc2s1)OCCO3)c1ccccc1,0,40µM,0,0,?,0
CCc1ccc2oc(-c3cc(NC(=O)c4cc(OC)c(OC)c(OC)c4)ccc3O)nc2c1,-,0,-,?,0,0
Cc1nccn1-c1ccc(C=O)cc1,0,0,0,0,0,0
CN(C)c1nc(N/N=C/c2ccccc2O)nc(Nc2ccc(F)cc2)n1,0,0,0,8.91µM[quencher],?,?
O=C(CN1N=C(c2ccccc2)CCC1=O)NCc1ccc(F)cc1Cl,-,0,-,0,0,0
Cc1ccc(-n2nc3cc(C)c(NC(=O)COc4ccccc4)cc3n2)cc1,-,0,-,0,0,0
Cc1cc(C)c(NC(=O)/C(=C/c2ccccc2)c2ccccc2)c(C)c1,0,?,0,0,?,0
CC(=O)Nc1cccc(C(=O)Nc2ccc(S(=O)(=O)NC3=NCCCCC3)cc2)c1,-,0[0.501 µM],-,-,-,-
O=C(CN(c1ccc(Cl)cc1)S(=O)(=O)c1ccc(Cl)c([N+](=O)[O-])c1)NCCc1ccc(F)cc1,0,0,0,0,0,0
CCCSc1nsc(SCCC)c1C(N)=O,0,40µM,0,0,0,0
COc1cccc(CC2(CO)CCCN(CC3=Cc4cc(Cl)ccc4OC3)C2)c1 (centres undefined),0,0[0.501 µM],0,0,?,0
O=C(CSc1nc2c(cnn2-c2ccccc2)c(=O)[nH]1)N1N=C(c2cccs2)CC1c1ccc(F)cc1 (centres undefined),0,28µM,0,0,0,0
O=C(/C=C/c1ccco1)NC1=NCCS1,0,?,0,0,?,0
CS(=O)(=O)C1=NSC2=NC(=O)/C(=C\c3ccc(OC(=O)c4ccco4)c(Br)c3)C(=N)N21,0,20µM,0,-,-,-
COc1ccc(-c2cn3nc(N4CCCC(C(=O)Nc5ccccc5F)C4)sc3n2)cc1 (centres undefined),-,?,-,?,?,0
O=C(Nc1ccc(N2CCOCC2)cc1)C1CCN(S(=O)(=O)c2ccc3c(c2)OCCO3)CC1,0,0,0,0,0,0
Cc1ccccc1N1C(=O)C2ON(c3ccccc3)C(c3ccco3)C2C1=O (centres undefined),0,-,?,0,0,0
CCOC(=O)c1c(CN2CCN(CCO)CC2)n(-c2ccccc2)c2cc(Br)c(O)cc12,0,?,0,0,0,0
CCc1cc(=O)oc2cc(C)cc(OCc3nn[nH]n3)c12,0,45µM,0,0,0,0
CCCc1nc(N)sc1C(=O)OCC,0,?,0,0,0,0
Cc1nc2cc(NC(=O)Nc3ccc(N4CCOCC4)cc3)ccc2n1C,0,8.9µM,0,0,?,0
COCCNC(=O)[C@@H]1CSC2c3ccccc3C(=O)N21 (some centres undefined),0,0,0,-,-,-
Cc1ccc(NC(=O)CSc2nnc(N)s2)cc1S(=O)(=O)N1CCOCC1,-,50.1µM,-,-,-,-
SMILES,Coupling enz,G9a block,Sfp PPTase inh,Tau fluor cs,Tau ThT inhib,Tau FP inhib
CCN(CC)CCCC1(CN)OCCc2ccccc21 (centres undefined),0,25µM,0,0,0,0
COc1cc(/C=N/n2c(C3CCCCC3)n[nH]c2=S)ccc1O,0,3.55µM,?,-,-,-
COc1ccc(/C=C2/SC(=O)NC2=O)cc1,0,79µM,0,0,0,0
Cc1ccsc1/C=N/n1c(COc2ccccc2)n[nH]c1=S,0,0.891µM,0,0,0,0
CCOc1ccccc1NC(=O)CSc1nccn1-c1cccc(C)c1,-,?,-,0,?,0
Cc1ccc(NC(=O)c2sc3nc(N4CCOCC4)c4c(c3c2N)CC(C)(C)OC4)cc1,0,0,32µM,-,-,-
CCCCNC(=O)CCCn1c(=O)c2ccccc2n(Cc2cccc(Cl)c2)c1=O,-,0,-,0,0,0
N#Cc1ccc(C(=O)OCC(=O)N2CCOCC2)cc1,0,50µM,0,-,-,-
CNC(=O)c1c[nH]c2ccc(S(=O)(=O)Nc3ccccc3F)cc2c1=O,0,?,0,-,-,-
NS(=O)(=O)c1ccc(N=Nc2c(O)ccc3ccccc23)cc1,0,35µM,0,0,1.1µM,0
CC(C)n1c(=S)[nH]c2ccccc21,0,?,79µM,0,0,0
Cc1[nH]c2ccccc2c1N=Nc1c(C)n(C)n(-c2ccccc2)c1=O,0,40µM,0,0,?,0
O=C(NCCSc1c(-c2ccc(Br)cc2)[nH]c2ccccc12)c1ccc(S(=O)(=O)N2CCOCC2)cc1,-,0,-,4.5µM[quencher],0,0
N#CCSC1=Nc2ccccc2C2=NC(CCC(=O)N3CCN(c4ccccc4)CC3)C(=O)N12 (centres undefined),0,45µM,?,0,?,0
O=C(Cn1c(=S)[nH]c2ccccc21)c1ccccc1,0,3.5µM,0,0,0,0
COC(=O)C1=C(C)N=C2SC(C#N)=C(N)N2C1c1ccc(OCc2ccccc2)cc1 (centres undefined),0,?,0,7.9µM[quencher],?,?
COC(=O)[C@H](CCSC)NC(=O)C/C=C\[C@@H](C)[C@@H](CO)OC,0,-,0,0[11.6 µM],0[11.5 µM],0[11.6 µM]
CSc1cnn(Cc2ccccc2)c(=O)c1SCc1ccccc1,0,8.9µM,3.2µM,0,?,0
O=c1cc(CSc2n[nH]c(-c3ccccc3)n2)[nH]c2ccccc12,-,0,-,0,0,0
Cc1cccc(N2CCN(C(=O)c3ccc4c(c3)OCCO4)CC2C)c1 (centres undefined),0,0,0,0,0,0
Cc1ccc(OCC(=O)Nc2ccccc2C(=O)OCc2cc(=O)n3nc(C4CC4)sc3n2)cc1,-,0[12.7 µM],-,0,0,0
CCOc1ccccc1C(=O)NCc1ccc2c(c1)CCN2C(=O)c1ccccc1,-,0,-,0,?,0
